# According to PubChem BioAssay AID1259421 (Broad Institute, 2018):
# Values joined by “and” are separate entries in the source; they are usually repeats but may differ in a detail not shown here. Equal values may be shown once. The whole screen tested about 6,400 compounds, of which about 610 (9.5%) were called active. This is one part of a sample in which actives are shown more often than they occur. Cut-off read from the data, not from the text of the source: active = activity change below about -70%; inconclusive = no clear call, values can overlap the other calls; inactive = above that.
# Assay: Toxoplasma gondii ME49Luc growth in HeLa cells, luciferase, no IFN-y, primary screen (AID 1259421)
# Conditions: T. gondii ME49Luc in HeLa, 72 h, active compounds read low, concentration not given here
row,SMILES,"activity change, negative = inhibition"
1,CN(C)CCNc1nc2cc(O)ccc2c2c1C(=O)c1ccccc1-2,-85.6% (active)
2,C=C1CCC2(O)C3Cc4ccc(O)c5c4C2(CCN3CC2CC2)C1O5 (stereo not given),12.3% (inactive)
3,c1ccc2c(c1)sc1ccccc12,-5.87% (inactive)
4,C[C@]12CCC3c4ccc(OC(=O)N(CCCl)CCCl)cc4CCC3C1CC[C@@H]2O (stereo not given in full),-52.4% (inactive)
5,COc1ccc2c(c1)CN(C)CC2c1ccc(Cl)c(Cl)c1 (stereo not given),5.02% (inactive)
6,CC(=O)C1CCC2C3CCC4CC(C)(O)CCC4(C)C3CCC12C (stereo not given),13.6% (inactive)
7,CN1C(=O)[C@@H](NC(=O)c2cc3ccccc3[nH]2)N=C(c2ccccc2)c2ccccc21,-59.5% (inactive)
8,COc1cc2c(cc1OC)-c1c(oc3c4c(ccc3c1=O)OC(C(C)C)C4)CO2 (stereo not given),16.2% (inactive)
9,CC(C(=O)OC1CC2CCC(C1)N2C)c1ccc(Br)cc1 (stereo not given),-1.35% (inactive) and 1.24% (inactive)
10,C[C@]12CC[C@H](O)C[C@H]1CC[C@@H]1[C@@H]2CC[C@]2(C)[C@@H](c3ccc(=O)oc3)C[C@H]3OC132 (stereo not given in full),-78.4% (active)
11,C/C(=C\c1csc(C)n1)[C@H]1C[C@@H]2O[C@]2(C)CCC[C@H](C)[C@H](O)[C@@H](C)C(=O)C(C)(C)[C@H](O)CC(=O)O1,-73.6% (active)
12,O=C(O)COc1ccc(Cl)cc1Cl,5.11% (inactive)
13,Cc1ncc(CNC(=O)N(CCCl)[NH2+][O-])c(N)n1,18.6% (inactive)
14,C1CN2CCC1CC2,14.5% (inactive)
15,CCCC(C)C1(CC)C(=O)NC(=O)NC1=O (stereo not given),19.8% (inactive)
16,CC(C)(C)NCC(O)COc1cccc2[nH]c(C#N)cc12 (stereo not given),-74.6% (active)
17,CC(C)C1(NC(=O)C2CC3c4cccc5[nH]cc(c45)CC3N(C)C2)OC2(O)C3CCCN3C(=O)C(Cc3ccccc3)N2C1=O (stereo not given),-21.5% (inactive)
18,CCCN1CCCC2Cc3[nH]ncc3CC21 (stereo not given),1.31% (inactive)
19,C=C(C)CN1CC[C@]23c4c5ccc(O)c4O[C@H]2c2[nH]c4ccccc4c2C[C@@]3(O)C1C5,3.03% (inactive) and 27.5% (inactive)
20,C/C(=C\c1csc(C)n1)[C@H]1C[C@@H]2O[C@]2(C)CCC[C@H](C)[C@H](O)[C@@H](C)C(=O)C(C)(C)[C@@H](O)CC(=O)O1,-66.8% (inactive)

row,SMILES,"activity change, negative = inhibition"
1,CC(C)[C@]1(O)[C@@H](OC(=O)c2ccc[nH]2)[C@@]2(O)[C@@]3(C)C[C@]4(O)O[C@@]5([C@H](O)[C@@H](C)CC[C@]35O)[C@@]2(O)C41C,7.71% (inactive)
2,CCN(CC)CCOC(=O)C(C)(c1ccccc1)c1ccccc1,15.3% (inactive)
3,O=C(O[C@H]1CN2CCC1CC2)N(Cc1cc(F)c(F)c(F)c1)c1cccc(F)c1,16.6% (inactive)
4,c1cncc(C2CCCN2)c1 (stereo not given),2.36% (inactive)
5,CC(C)=CC1C(C(=O)OCc2coc(Cc3ccccc3)c2)C1(C)C (stereo not given),19.4% (inactive)
6,C[C@]12CCC3C(CC[C@H]4CC(=O)CC[C@]34C)C1CCC2=O (stereo not given in full),1.73% (inactive)
7,C[C@H]1CN(Cc2ccc(CC(=O)N3CCC(Nc4cccc(F)c4)CC3)cc2)CCN1,4.86% (inactive)
8,C=CC[C@]1(O)CCC2C3CCC4=CC(=O)CCC4=C3C=C[C@@]21C (stereo not given in full),11.2% (inactive)
9,CN1CC2CCCC(C1)C2OC(=O)C(O)(c1ccccc1)C1CCCC1 (stereo not given),36% (inactive)
10,c1cc2c(c(N3CCNCC3)c1)OCCO2,-0.0388% (inactive)
11,CN1[C@@H]2CC[C@H]1CC(OC1c3ccccc3CCc3ccccc31)C2 (stereo not given in full),15.8% (inactive)
12,CCCCC/C=C\C/C=C\C/C=C\C/C=C\CCCC(=O)NCc1ccc(O)c(OC)c1,8.17% (inactive)
13,O=c1oc2ccccc2c(O)c1Cc1c(O)c2ccccc2oc1=O,-3.14% (inactive) and 12.5% (inactive)
14,C[N@@+]1(CC2CC2)CC[C@]23c4c5ccc(O)c4O[C@H]2C(=O)CC[C@]3(O)[C@H]1C5,-5.91% (inactive)
15,CC(C)NCC(O)c1ccc(N)c(C#N)c1 (stereo not given),11.6% (inactive) and -5.38% (inactive)
16,CS(=O)(=O)Nc1ccc(Cc2noc(-c3ccc4[nH]cc(CCN)c4c3)n2)cc1,0.294% (inactive)
17,C#CCN1C(C)=C(C(=O)CCO)C(c2cccc(-n3oo3)c2)C(C(=O)OC)=C1C (stereo not given),11.7% (inactive)
18,C/C1=C/C[C@@H](/C(C)=C/c2csc(C)n2)OC(=O)C[C@H](O)C(C)(C)C(=O)[C@H](C)[C@@H](O)[C@@H](C)CCC1,-85.9% (active)
19,C[C@H]1CCC/C=C/[C@@H]2C[C@H](O)C[C@H]2[C@H](O)/C=C/C(=O)O1,-94.5% (active)
20,c1cncc(C2CCCCN2)c1 (stereo not given),9.05% (inactive) and -25.4% (inactive)
